Measurements taken from PubChem BioAssay (NCATS).
Results filed as inconclusive are left out. Calls of active or inactive are those of the source. The call rests on the fitted dose curve; in most records, active means well fitted inhibition curve with a large enough effect; inconclusive means small, poorly fitted or top-dose-only effect; inactive means flat fitted curve, though single readings scatter.

What follows are compounds tested on HACAT (assay: qHTS assay to identify novel small-molecules to repurpose for Merkel cell carcinoma treatment (AID 1296009; further: nearly all actives have a fitted effect of over 60% in size)). Conditions: MCC and control cell lines, CellTiter-Glo viability, 72 h; series mostly up to 44.8 µM.
Source text: MCC is a rare and aggressive neuroendocrine skin cancer with limited treatment options. Approximately 80% of MCCs have the Merkel cell polyomavirus (MCPyV) DNA integrated into the host genome (virus-positive: VP-MCC) and viral oncogenes drive oncogenesis. The remaining MCCs are virus-negative (VN-MCC) and are caused by UV mutagenesis. To identify novel treatments for VP-MCC and/or VN-MCC we screened three VP-MCC cell lines (WAGA, MKL-1, MKL-2), three VN-MCC cell lines (MCC-13, MCC-26, UISO), and four immortalized, non-transformed control cell lines (HaCaT, HEK293T, CRL7250, NIH-3T3) against ~2,400 compounds in the NCGC Pharmaceutical Collection (NPC) and ~1,900 compounds in the Mechanism Interrogation PlatE (MiPE). Using cell viability as a readout (CellTiter-Glo assay) we found both overlapping and distinct drugs that can be repurposed for the treatment of VP-MCC and VN-MCC.
A high-throughput screen was conducted in 1536-well white flat bottom plates (Corning) on a Kalypsys robotic system. Cell lines WAGA, MKL-1, MKL-2, MCC-13, MCC-26, UISO, HaCaT, HEK293T, CRL7250, and NIH-3T3 were screened against 2 small molecule annotated drug libraries NPC and MIPE in dose response (8 and 11 pt. respectively) measuring cell viability after 72 hours of incubation. […] A 1,536 pintool (Kalypsys) was used to transfer 23 nL of compound in DMSO to the 1,536-well assay plates. After 72 hr incubation at 37 degree celsius, 2.5 uL of CellTiter-Glo (Promega) was dispensed into each well using a BiorapTR. Plates were incubated at room temperature for 10 min, transferred to a ViewLux (PerkinElmer) and the luminescence was recorded using an exposure time of 2 seconds. Relative luminescence units (RLUs) were normalized to in-plate controls (no cells as a positive (cytotoxicity) control, DMSO as negative control) and the normalized data was processed using NCATS in-house software.

Compound | outcome
COc1c2cc(c(O)c1OC)-c1cc(ccc1O)CCC(O)CCCC2 (stereo not given) | inactive
CN(C)C(=O)NC1CCC(CCN2CCN(c3cccc(Cl)c3Cl)CC2)CC1 (stereo not given) | inactive [at 9.27 µM]
O=C(O)c1ccccc1NCCc1ccccc1 | inactive
OCC1OC(Oc2cc(O)cc(/C=C/c3ccc(O)cc3)c2)C(O)C(O)C1O (stereo not given) | inactive
COc1ncc2cc(C(=O)Nc3cc(C(=O)NCc4cccc(Cl)c4)ccc3Cl)c(=O)[nH]c2n1 | inactive
CCNCc1nc2c(N)nc3ccccc3c2n1CC(C)(C)O | inactive
C/C=C/C=C/C(O)=C1\C(=O)[C@]2(C)C3C(C(=O)CC/C=C/C)=C(O)C4(C)C1[C@]1(C)O[C@@]4(O)[C@@]3(C)O[C@@]12O | inactive [at 17.4 µM]
Nc1nc2c(c(N3CCNCC3)n1)CCC1=C2[C@@H]2CCCC[C@@H]2O1 | inactive
Cc1ccccc1NC(=O)Nc1ccc(CC(=O)N(C)[C@@H](CC(C)C)C(=O)NCC[C@H](NC(=O)[C@@H]2CCCN2S(=O)(=O)c2cc(Cl)cc(Cl)c2)C(=O)O)cc1 | inactive [at 17.4 µM]
C=C1CCC[C@]2(C)CC[C@@H](C(=C)C(=O)O)[C@H](O)[C@@H]12 | inactive
COC1/C=C/C(C)(O)C(SCC(N)C(=O)O)CC(=O)OC(C)C(C)CC/C=C/1C (stereo not given) | inactive [at 17.4 µM]
CCCCCCOc1cc2c(cc1N(C)c1ncc(C(=O)O)cn1)C(C)(C)CCC2(C)C | inactive
CC(C)c1cccc2c(-c3ccccc3)cc(-c3ccc(-c4ccc(C(=O)O)cc4)[nH]3)nc12 | inactive
CC(C)S(=O)(=O)N[C@H]1CCOC[C@@H]1c1ccc(-c2ccc(C#N)s2)cc1 | inactive
CN1CCN(C(=O)c2ccc3cc(CCNc4ncnc5ccc(C#N)cc45)ccc3c2)CC1 | inactive
CC(=O)OC/C=C(\C)C(CC1C(C)=C(OC(C)=O)C(=O)C2C(C)(C)C(O)CCC12C)OC(C)=O (stereo not given) | inactive [at 17.4 µM]
CC1=CC(=O)[C@]2(O[C@@H]3O[C@@H](C)[C@H](O)[C@@H](O)[C@H]3OC(=O)/C=C/c3ccccc3)C=CO[C@@H](O[C@@H]3O[C@H](CO)[C@@H](O)[C@H](O)[C@H]3O)[C@H]12 | inactive [at 17.4 µM]
CS(=O)(=O)NCC1CCC(Nc2nc3c(s2)CCSc2ccccc2-3)CC1 (stereo not given) | inactive
O=C(Nc1c(-c2cccs2)nc2ccccn12)c1ccc(Cl)cc1 | inactive
CNC(=O)c1cc(Oc2ccc3nc(N[C@@H]4CCCC[C@H]4O)sc3c2)ccn1 | inactive

Compound | outcome
CC(C)CCC[C@@H](C)[C@H]1CC[C@H]2[C@@H]3CC(=O)[C@H]4C[C@@H](O)CC[C@]4(C)[C@H]3CC[C@]12C | inactive
C=C(C(=O)OC)C1C(O)CC2(C)C(O)CCC(=O)C2C1O (stereo not given) | inactive
CC1(C)CCC(C)(C)c2cc(C3(c4ccc(C(=O)O)cc4)OCCO3)ccc21 | inactive
O=C1C=CC2OC(c3ccccc3)C(O)C2O1 (stereo not given) | inactive
CC1=CC(=O)CC(C)(C)[C@H]1/C=C/C(CO)O[C@@H]1O[C@H](CO)[C@@H](O)[C@H](O)[C@H]1O (stereo not given in full) | inactive
CCN(Cc1cccnc1)C(=O)CN(c1ccc(OC)nc1)S(=O)(=O)c1ccccc1C | inactive
Cc1cc(C)c(CNC(=O)c2cc(-c3ccc(CN4CCOCC4)cc3)cc3c2cnn3C2CCCC2)c(=O)[nH]1 | inactive
C[C@@H]1O[C@@H](O[C@H]2[C@@H]3C=CO[C@@H](O[C@@H]4O[C@H](CO)[C@@H](O)[C@H](O)[C@H]4O)[C@@H]3[C@@]3(CO)O[C@@H]23)[C@H](OC(=O)/C=C/c2ccccc2)[C@H](O)[C@H]1O | inactive [at 17.4 µM]
CC(C)N(CCCCOCC(=O)NS(C)(=O)=O)c1cnc(-c2ccccc2)c(-c2ccccc2)n1 | inactive
CC1(C)CC[C@]2(C(=O)O[C@@H]3O[C@H](CO)[C@@H](O)[C@H](O)[C@H]3O)CC[C@]3(C)C(=CCC4[C@@]5(C)CC[C@H](O[C@@H]6O[C@H](C(=O)O)[C@@H](O)[C@H](O)[C@H]6O)[C@@](C)(CO)C5CC[C@]43C)C2C1 (stereo not given in full) | inactive [at 9.27 µM]
C=C(C)C1CCC(C)C12CC(O)C1(C)OC1C2OC(=O)C(N)CCC(=O)O (stereo not given) | inactive
C[C@H](CCC(=O)O)[C@H]1CC[C@H]2[C@@H]3C[C@H](O)[C@@H]4C[C@H](O)CC[C@]4(C)[C@H]3CC[C@]12C | inactive
Cc1nc2ccc(Oc3ccc(F)cc3)cc2c(=O)n1C[C@H]1CCCN(C(C)C)C1 | inactive
COC(=O)C1=CO[C@@H](O[C@@H]2O[C@H](CO)[C@@H](O)[C@H](O)[C@H]2O)C2C1C(=O)C[C@H]2C (stereo not given in full) | inactive
COc1ccc(-n2[nH]c(=O)c3[nH]c4cc(Cl)ccc4c(=O)c3c2=O)c(C)c1 | inactive
CO/N=C(/C(=O)N[C@@H]1C(=O)N2C(C(=O)O)=C(Cn3ccc(=N)n3CCO)CS[C@H]12)c1csc(N)n1 | inactive
CC12CCC(OC3OC(CO)C(O)C(OC4OC(CO)C(O)C(O)C4O)C3O)CC1=CCC1C2CCC2(C)/C(=C3/COC(=O)C3)CCC12O (stereo not given) | inactive [at 17.4 µM]
COc1ccc(-c2cnc3ccc(NCc4ccc(S(N)(=O)=O)cc4)nn23)cc1OC | inactive
CCC1=CC2CN(C1)Cc1c([nH]c3ccccc13)[C@@](C(=O)OC)(c1cc3c(cc1OC)N(C)[C@H]1[C@@](O)(C(=O)OC)[C@H](OC(C)=O)[C@]4(CC)C=CCN5CC[C@]31[C@@H]54)C2 (stereo not given in full) | inactive [at 17.4 µM]
Cc1cc(C(=O)Nc2cccc(C(=O)Nc3cccc(C(F)(F)F)c3)c2)on1 | inactive
